PubChem BioAssay (NCI)
Compounds without any hit were thinned out: in the full panel of roughly 79,000, 15% have a hit. The source made the active and inactive calls. No stated cut-off is given here; in the data, active means growth inhibition above about 70%; inactive means the rest.

Tests used:
[1] = NCI Yeast Anticancer Drug Screen. Data for the mlh1 rad18 strain (AID 175); settings: S. cerevisiae mlh1 rad18 strain growth inhibition, hits give high values
How it was run: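 Inhibition values reflect reduced growth of mutant yeast versus vehicle-treated controls following compound exposure; the mutations affect DNA damage repair.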

[2] = NCI Yeast Anticancer Drug Screen. Data for the rad18 strain (AID 177); settings: S. cerevisiae rad18 mutant growth inhibition, hits give high values
How it was run: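 Steps: expose repair-mutant yeast to compound; measure growth; express as inhibition relative to vehicle control.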

[3] = NCI Yeast Anticancer Drug Screen. Data for the rad52 strain (AID 147);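 further: 0% = growth of vehicle-treated control cultures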; settings: S. cerevisiae rad52 mutant growth inhibition, hits give high values
How it was run: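 Inhibition of yeast growth, referenced to vehicle controls, was the measured output for a strain with defective DNA damage repair.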

[4] = NCI Yeast Anticancer Drug Screen. Data for the rad50EPP+ strain (AID 151);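 further: 0% = growth of vehicle-treated control cultures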; settings: S. cerevisiae rad50 mutant strain, hits give high values
How it was run: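 Genetically defined yeast (rad50EPP+, DNA damage repair alteration) is grown with compound, and inhibition of growth is expressed relative to vehicle-treated controls.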

[5] = NCI Yeast Anticancer Drug Screen. Data for the mgt1 strain (AID 153); settings: S. cerevisiae mgt1 mutant growth inhibition, hits give high values
How it was run: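 In the mgt1 strain, test compounds were added and growth inhibition was determined relative to vehicle-treated controls.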

[6] = NCI Yeast Anticancer Drug Screen. Data for the rad50 strain (AID 155);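 further: 0% = growth of vehicle-only cultures of the same strain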; settings: S. cerevisiae rad50 strain growth inhibition, hits give high values
How it was run: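 Yeast carrying a defined DNA repair defect were exposed to test compounds, and growth was compared with vehicle-treated controls to give percent inhibition.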

[7] = NCI Yeast Anticancer Drug Screen. Data for the mec2-1 strain (AID 157); settings: S. cerevisiae mec2-1 strain, hits give high values
How it was run: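 Each compound was tested on mec2-1 yeast, a strain altered in DNA damage repair or cell cycle control. Growth inhibition is reported relative to vehicle.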

[8] = NCI Yeast Anticancer Drug Screen. Data for the rad14 strain (AID 159);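 further: 0% = growth of vehicle-treated control cultures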; settings: S. cerevisiae rad14 strain growth inhibition, hits give high values
How it was run: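 Yeast cells carrying a defined DNA-repair defect were exposed to compounds, and growth inhibition was calculated relative to vehicle-treated control cultures.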

[9] = NCI Yeast Anticancer Drug Screen. Data for the sgs1 mgt1 strain (AID 161);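 further: 0% = growth of cultures given vehicle only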; settings: S. cerevisiae sgs1 mgt1 strain, hits give high values
How it was run: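 Read-out: growth inhibition vs vehicle controls. Cells: mutant yeast strain deficient in DNA damage repair.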

[10] = NCI Yeast Anticancer Drug Screen. Data for the CLN2oe strain (AID 163);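 further: 0% = growth of vehicle-only control cultures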; settings: S. cerevisiae CLN2oe strain, hits give high values
How it was run: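 First, the altered yeast strain was treated with each compound; second, its growth was measured; finally, inhibition was derived by comparison with vehicle controls.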

[11] = NCI Yeast Anticancer Drug Screen. Data for the cln2 rad14 strain (AID 165);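 further: 0% = growth equal to vehicle treated cultures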; settings: S. cerevisiae cln2 rad14 strain, hits give high values
How it was run: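 Test compounds were added to cln2 rad14 yeast cultures; inhibition of growth was then determined by comparison with vehicle treatment.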

[12] = NCI Yeast Anticancer Drug Screen. Data for the bub3 strain (AID 167); settings: S. cerevisiae bub3 mutant strain, hits give high values
How it was run: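 Compounds were applied to a genetically altered yeast strain carrying a cell-cycle control defect. Growth inhibition was scored against vehicle-treated controls.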

[13] = NCI Yeast Anticancer Drug Screen. Data for the wt2 strain (AID 169);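 further: 0% = growth of vehicle-treated yeast cultures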; settings: S. cerevisiae wt2 strain growth inhibition, hits give high values
How it was run: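 The panel's yeast strains carry defined changes in DNA repair or cell cycle genes. Each strain is grown with compound, and growth loss is scored relative to vehicle.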

[14] = NCI Yeast Anticancer Drug Screen. Data for the mlh1 strain (AID 171);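 further: 0% = growth of vehicle-treated control cultures of the same strain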; settings: S. cerevisiae mlh1 strain growth inhibition, hits give high values
How it was run: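 Inhibition values reflect reduced yeast growth in the presence of compound, referenced to vehicle controls, using a strain chosen for its alteration in DNA repair or cell cycle control.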

[15] = NCI Yeast Anticancer Drug Screen. Data for the wt1 strain (AID 149);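 further: 0% = growth of vehicle-treated wt1 cultures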; settings: S. cerevisiae wt1 strain (SPY 50644) growth inhibition, hits give high values
How it was run: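 Yeast wt1 strain exposed to compounds; growth inhibition measured relative to vehicle-treated controls.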

[16] = NCI Yeast Anticancer Drug Screen. Data for the sgs1 strain (AID 173);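 further: 0% = growth of vehicle-only control cultures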; settings: S. cerevisiae sgs1 mutant, hits give high values
How it was run: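 Vehicle-treated cultures served as reference for growth inhibition of a yeast strain altered in DNA damage repair or cell cycle control after compound exposure.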

[17] = at 5.0 µM (retest, dose inferred, filed as 0.5)
[18] = at 50.0 µM (retest, dose inferred, filed as 5.0)

Measured: growth inhibition

Nc1nc(-c2ccccc2)c(-c2ccccc2)[se]1
inactive: [1]; [17] 6% | [1]; [18] 10% | [1]; at 50.0 µM 62.5% | [2]; at 1.2 µM 5% | [2]; at 3.7 µM 8% | [2]; at 11.0 µM 6% | [2]; at 33.0 µM 15% | [2]; at 100.0 µM 51%

CCCCCCCCCCCCCCCCP(=O)(O)OCC(N)C(=O)O (centres undefined)
inactive: [3]; at 1.2 µM -5% | [3]; at 3.7 µM -40% | [3]; at 11.0 µM -38% | [3]; at 33.0 µM -15% | [4]; at 1.2 µM 0% | [4]; at 3.7 µM -5% | [4]; at 11.0 µM 5% | [4]; at 33.0 µM 20% | [4]; at 100.0 µM 69% | [5]; at 1.2 µM 15% | [5]; at 3.7 µM 21% | [5]; at 11.0 µM 7% | [5]; at 33.0 µM 43% | [6]; at 1.2 µM -14% | [6]; at 3.7 µM -14% | [6]; [17] -19% | [6]; at 11.0 µM -39% | [6]; at 33.0 µM 6% | [6]; [18] 46% | [6]; at 50.0 µM 66.9% | [7]; at 1.2 µM -22% | [7]; at 3.7 µM -24% | [7]; [17] -11% | [7]; at 11.0 µM -25% | [7]; at 33.0 µM -20% | [7]; [18] 3% | [7]; at 50.0 µM 58.8% | [8]; at 1.2 µM -67% | [8]; at 3.7 µM -61% | [8]; at 11.0 µM -55% | [8]; at 33.0 µM -47% | [9]; [17] -11% | [9]; [18] 39% | [10]; at 1.2 µM 1% | [10]; at 3.7 µM -3% | [10]; at 11.0 µM 0% | [10]; at 33.0 µM -6% | [10]; at 100.0 µM -8% | [11]; [17] 23% | [11]; [18] 7% | [11]; at 50.0 µM 60.9% | [12]; at 1.2 µM -1% | [12]; at 3.7 µM 1% | [12]; [17] -9% | [12]; at 11.0 µM 0% | [12]; at 33.0 µM -1% | [12]; [18] -8% | [12]; at 50.0 µM 60.1% | [12]; at 100.0 µM -13% | [13]; at 1.2 µM -1% | [13]; at 3.7 µM -2% | [13]; at 11.0 µM -4% | [13]; at 33.0 µM -2% | [13]; at 100.0 µM -3% | [14]; at 1.2 µM -18% | [14]; at 3.7 µM -26% | [14]; at 11.0 µM -53% | [14]; at 33.0 µM 20% | [1]; [17] -34% | [1]; [18] 29% | [2]; at 1.2 µM -3% | [2]; at 3.7 µM -8% | [2]; at 11.0 µM -10% | [2]; at 33.0 µM 14%
active: [3]; at 100.0 µM 95% | [5]; at 100.0 µM 97% | [6]; at 100.0 µM 96% | [7]; at 100.0 µM 96% | [8]; at 100.0 µM 93% | [9]; at 50.0 µM 93.5% | [14]; at 100.0 µM 96% | [1]; at 50.0 µM 73.9% | [2]; at 100.0 µM 97%

CCN(CCCl)CCCCNc1c2ccccc2nc2ccc(OC)cc12
active: [15]; at 33.0 µM 74% | [15]; at 100.0 µM 95% | [4]; at 33.0 µM 77% | [4]; at 100.0 µM 90% | [5]; at 33.0 µM 86% | [5]; at 100.0 µM 97% | [6]; at 11.0 µM 84% | [6]; at 33.0 µM 91% | [6]; at 50.0 µM 85.8% | [6]; at 100.0 µM 95% | [7]; at 33.0 µM 94% | [7]; at 50.0 µM 74.2% | [7]; at 100.0 µM 97% | [8]; at 11.0 µM 80% | [8]; at 33.0 µM 95% | [8]; at 100.0 µM 98% | [9]; at 50.0 µM 72.1% | [10]; at 33.0 µM 78% | [10]; at 100.0 µM 95% | [11]; at 50.0 µM 77.9% | [12]; at 33.0 µM 82% | [12]; at 100.0 µM 94% | [13]; at 33.0 µM 82% | [13]; at 100.0 µM 95% | [14]; at 33.0 µM 70% | [14]; at 100.0 µM 96% | [16]; at 11.0 µM 82% | [16]; at 33.0 µM 90% | [16]; at 100.0 µM 96% | [2]; at 3.7 µM 80% | [2]; at 11.0 µM 90% | [2]; at 33.0 µM 94% | [2]; at 100.0 µM 95%
inactive: [15]; at 1.2 µM 3% | [15]; at 3.7 µM 8% | [15]; at 11.0 µM 32% | [4]; at 1.2 µM 18% | [4]; at 3.7 µM 39% | [4]; at 11.0 µM 63% | [5]; at 1.2 µM 9% | [5]; at 3.7 µM 14% | [5]; at 11.0 µM 42% | [6]; at 1.2 µM 38% | [6]; at 3.7 µM 64% | [6]; [17] 46% | [6]; [18] 46% | [7]; at 1.2 µM 9% | [7]; at 3.7 µM 18% | [7]; [17] 26% | [7]; at 11.0 µM 48% | [7]; [18] 26% | [8]; at 1.2 µM 4% | [8]; at 3.7 µM 17% | [9]; [17] 60% | [9]; [18] 60% | [10]; at 1.2 µM 8% | [10]; at 3.7 µM 33% | [10]; at 11.0 µM 57% | [11]; [17] 24% | [11]; [18] 24% | [12]; at 1.2 µM -21% | [12]; at 3.7 µM -14% | [12]; [17] -15% | [12]; at 11.0 µM 38% | [12]; [18] -15% | [12]; at 50.0 µM 60.9% | [13]; at 1.2 µM 4% | [13]; at 3.7 µM 13% | [13]; at 11.0 µM 38% | [14]; at 1.2 µM 4% | [14]; at 3.7 µM 16% | [14]; at 11.0 µM 51% | [16]; at 1.2 µM 46% | [16]; at 3.7 µM 69% | [1]; [17] 18% | [1]; [18] 18% | [1]; at 50.0 µM 69.5% | [2]; at 1.2 µM 66%
